Compounds without any hit were thinned out: in the full panel of roughly 79,000, 15% have a hit. Unmarked numbers belong to inactive results. Active and inactive are the calls of the source. No stated cut-off is given here; in the data, active means growth inhibition above about 70%; inactive means the rest.
Experiment: NCI Yeast Anticancer Drug Screen. Data for the sgs1 mgt1 strain (AID 161);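 further: 0% = growth of cultures given vehicle only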
Settings: S. cerevisiae sgs1 mgt1 strain, at 50.0 µM, hits give high values
How it was run: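 Inhibition of yeast growth, normalised to vehicle-treated controls, is reported for a strain bearing genetic alterations in DNA damage repair.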

| SMILES | growth inhibition |
| --- | --- |
| COc1cc(C(=O)N/N=C/c2cccc([N+](=O)[O-])c2)cc(OC)c1OC | -41.9% |
| COC(=O)c1ccccc1Br | 3.4% |
| c1ccc(/C(=N\N=C(/c2ccccc2)c2cccs2)c2cccs2)cc1 | 25.7% |
| Cc1cc(NC(=O)CSCC(=O)O)no1 | -2.45% |
| CC(=O)c1ccc(C)c(N)c1 | 6.25% |
| O=C(O)c1cccc([N+](=O)[O-])c1O | 8.95% |
| CC1OC(Oc2c(-c3ccc(O)c(O)c3)oc3cc(O)cc(O)c3c2=O)C(O)C(O)C1O (centres undefined) | 14.2% |
| N#CC1(Nc2ccc3c4c(cccc24)CC3)CCCCC1 | 15.1% |
| Nc1ccc(C(=O)c2ccc(N)c(Br)c2)cc1Br | 6.6% |
| CC(=O)Oc1ccc(Br)cc1C(=O)O | -9.7% |
| O=C(NN=C1CCCCC1)C(=O)NN=C1CCCCC1 | 13.5% |
| Nc1ncnc2c1nc(N)n2C1OC(CO)C(O)C1O (centres undefined) | 0.4% |
| N#CCCc1ccc(O)cc1 | -34.9% |
| CCCCOC(OCCCC)c1ccccc1 | 20.7% |
| CCCNC(=O)c1ccc(S(N)(=O)=O)cc1 | -13.2% |
| CCCCCCCO | -28.8% |
| COc1ccccc1NC(=O)c1cc2cc(Br)ccc2cc1O | 55.7% |
| COc1cc(C(=O)NC(=S)Nc2ccc3ccccc3c2)cc(OC)c1OC | 6.25% |
| OCC(O)C(O)C(O)C(O)/C=N/O (centres undefined) | -6.4% |
| O=[N+]([O-])c1ccc(-c2noc(-c3cccs3)n2)cc1 | 13.4% |

| SMILES | growth inhibition |
| --- | --- |
| CC1CCCC(CC(N)=O)CC1 (centres undefined) | 2.1% |
| COc1cc(OC)c2ccc(=O)oc2c1 | 16.1% |
| N=c1c(C(=O)OCc2ccccc2)ncc(CCl)n1O | 72.2% (active) |
| Cc1cc2nc(CO)[nH]c2cc1C | -24.2% |
| CC(CN1CCCCC1)NC(=O)c1scnc1-c1ccccc1 (centres undefined) | -9.15% |
| COc1ncnc2c1cnn2C | 13.3% |
| O/N=C/c1ccc(O)cc1O | -32.1% |
| O=c1[nH]nc(SC2CCCCC2)c(=O)[nH]1 | -11.9% |
| CCCCCCCCOC(=O)c1ccccn1 | -8.05% |
| CN(C)c1nc2c([nH]1)c(=O)n(C)c(=O)n2C | 2.2% |
| COC(=O)c1ccc(NC(=O)CCl)cc1 | 50% |
| OCCN(CCO)C(=S)S | 1.1% |
| CC(=O)Nc1cccc(NC(C)=O)n1 | 1.25% |
| COc1cc(C2c3cc4c(cc3C3OC(=O)C2C3CO)OCO4)cc(OC)c1OC (centres undefined) | -14.5% |
| COc1cc(/C=C(\C#N)C(=O)c2ccccc2)ccc1OCc1ccccc1 | -15.2% |
| COCCOC(=O)c1ccc(C(C)C)cc1 | 0.2% |
| Cc1cc(O)ccc1O | 7% |
| NC(N)=Nc1cc2ccccc2c2ccccc12 | -7.5% |
| O=C(/C=C\c1ccc(O)cc1)c1ccccc1 | 45.9% |

From PubChem BioAssay (NCI)
